Screens deposited in PubChem by National Center for Advancing Translational Sciences (NCATS).
Tau FP inhib = inhibitors of human tau fibril formation | P10636 | K18 P301L tau heparin fibrillization, Alexa594 FP, 6 h | Potency, µM (highest dose often 57.7 µM), without a hit: at the top dose activity, negative = inhibition, hits mostly inhibitors | 280,000 tested, 0.39% active; also: potency is read from the fitted curve at half-maximal effect; nearly all actives have a fitted effect of over 55% in size
Target sequence (P10636 561-689 P618L limits assumed): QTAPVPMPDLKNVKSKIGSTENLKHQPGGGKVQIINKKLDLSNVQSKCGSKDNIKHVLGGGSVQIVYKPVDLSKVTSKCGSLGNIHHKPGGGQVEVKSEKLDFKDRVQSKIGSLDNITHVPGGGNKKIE
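Steps: dispense K18 P301L tau (15 uM plus 0.24 uM Alexa 594 tracer, final) in pH 7 sodium acetate; add compound; add heparin (20 uM final); incubate 6 hr, 37 C; add ThT (30 uM final); after 1 hr ambient, read FP.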
Tau ThT inhib = tau fibrillization inhibition (ThT binding); P10636; recombinant tau K18 P301L, heparin-induced fibrillization, ThT fluorescence; Potency, µM (top dose mostly 57.4 µM), inactives show at the top dose activity, negative = inhibition, most hits filed as inhibitors; 270,000 tested, 2.1% active; also: potency is read from the fitted curve at half-maximal effect; nearly all actives have a fitted effect of over 55% in size
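Fibril formation assay: tau K18 P301L at 15 uM with trace Alexa 594 label, heparin inducer 20 uM, pH 7 sodium acetate buffer, 37 C for 6 hr; endpoint ThT signal.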
FBPA coupling cs = counter-screen for Giardia aldolase inhibitors: coupling enzyme system; coupling enzyme system counterscreen, AmpLite Red fluorescence; activity change, negative = inhibition, % at 58.2 µM, hits read low; 290,000 tested, 0.67% active; in the data active = activity change below about -30%
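Compounds tested against the coupling enzymes alone at 57.5 uM final; readout was AmpLite Red fluorescence (525/598 nm) after 20 min at RT.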
G9a inh = G9a (human) methyltransferase inhibition; Q96KQ7; G9a H3K9 monomethylation, AlphaScreen, 2 h; Potency, µM (top dose mostly 102 µM), without a hit: at the top dose activity, negative = inhibition, hits mostly inhibitors; 350,000 tested, 8.8% active; AID 504332; also: potency is read from the fitted curve at half-maximal effect; nearly all actives have a fitted effect of over 75% in size
Target sequence (Q96KQ7 913-1193 limits assumed): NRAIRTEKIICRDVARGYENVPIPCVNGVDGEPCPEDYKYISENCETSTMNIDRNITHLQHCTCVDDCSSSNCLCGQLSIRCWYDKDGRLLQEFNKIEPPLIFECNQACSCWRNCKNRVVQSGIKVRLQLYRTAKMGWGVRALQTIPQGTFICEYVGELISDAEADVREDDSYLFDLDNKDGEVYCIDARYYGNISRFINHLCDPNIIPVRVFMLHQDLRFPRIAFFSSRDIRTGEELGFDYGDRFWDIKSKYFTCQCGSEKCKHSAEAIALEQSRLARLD
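G9a (20 nM) was preincubated 15 min with compound, then reacted 2 h at room temperature with 500 nM biotin-H3K9 peptide and 20 µM SAM. Monomethyl-H3K9 detected by AlphaScreen using anti-H3K9me1 antibody.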
Tau fluor cs = counter-screen for tau fibril formation inhibitors; 280,000 tested, 0.93% active; tau K18 P301L (four-repeat tau fragment) Alexa594 fluorescence, heparin fibrillization; Potency, µM (series often up to 57.7 µM), without a hit: at the highest dose activity change, negative = decrease; also: potency is read from the fitted curve at half-maximal effect; nearly all actives have a fitted effect of over 55% in size
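Human K18 P301L tau (15 uM unlabeled plus 0.24 uM Alexa 594-labeled, final) in 100 mM sodium acetate pH 7 was mixed with compound and 20 uM heparin and incubated 6 hr at 37 C.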
Sfp PPTase inh = Sfp phosphopantetheinyl transferase inhibition; Biochemical Sfp PPTase activity, qHTS; 310,000 tested, 3.5% active; Potency, µM, without a hit: largest response in the series, negative = inhibition, hits mostly inhibitors; Q9F4F7;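 also: the enzyme is Sfp with the accession as filed and its product quenches rhodamine fluorescence; potency is read from the fitted curve at half-maximal effect; 0% = enzyme reaction without inhibitor and -100% = no enzyme wells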
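With Hepes-Na pH 7.6 buffer containing 10 mM MgCl2, Sfp (15 nM) modified BHQ-2-YbbR (12.5 uM) using rhodamine-CoA (5 uM). Two reads 30 minutes apart at 525/598 nm yielded each well's rate.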
The depositor's hits bear a star; [ ] = another dose, or the depositor's remark. Compounds with a hit are over-represented: about 11% of the library has one in this group of screens. Unless noted, calls follow the shape of the dose curve; as a rule, active = well fitted curve in the direction sought with a large enough effect; inconclusive = small, poorly fitted or top-dose-only effect, or another doubt; inactive = no such curve, though single readings can be large; an effect the other way counts as inactive or inconclusive. Unless noted, % is scaled to controls: 0 for no effect and ±100 for the full control effect.

What do the screens show for `Cn1ccnc1/C(=N\NC(=O)c1ccccc1)c1cccc([N+](=O)[O-])c1`?
Tau FP inhib: 1.3%; Tau ThT inhib: -4.1%; FBPA coupling cs: 2.3; G9a inh: 39.8µM*; Tau fluor cs: -3.6%; Sfp PPTase inh: 3.1%

What do the screens show for `COc1cc(/C=N/NC(=O)c2nc3ccccn3c2C)cc(OC)c1O`?
Tau FP inhib: 9.3%; Tau ThT inhib: 6.9%; FBPA coupling cs: -3.2; G9a inh: 15.8µM*; Tau fluor cs: 4.7%; Sfp PPTase inh: 1.0%

What do the screens show for `O=C(NC12CC3CC(CC(C3)C1)C2)c1ccc(Br)o1`?
FBPA coupling cs: -0.2; G9a inh: 1.7%; Sfp PPTase inh: 6.9%

What do the screens show for `Cc1cc(N2CCN(C)CC2)ccc1NC(=O)c1cccc(S(=O)(=O)N2CCc3ccccc3C2)c1`?
Tau FP inhib: 6.0%; Tau ThT inhib: -15.8%; FBPA coupling cs: 2.1; G9a inh: 28.2µM*; Tau fluor cs: -27.1%; Sfp PPTase inh: -17.9%

What do the screens show for `O=c1oc2ccccc2c(N2CCCC2)c1CN1CCCC1`?
Tau FP inhib: 2.3%; Tau ThT inhib: -12.3%; FBPA coupling cs: 2.6; G9a inh: 56.2µM*; Tau fluor cs: -17.6%; Sfp PPTase inh: 2.6%

Results for NC(=O)c1cc[n+](CC2=C(C(=O)O)N3C(=O)[C@@H](NC(=O)[C@@H](c4ccccc4)S(=O)(=O)[O-])[C@H]3SC2)cc1 ?
Tau FP inhib: inconclusive; Tau ThT inhib: -1.7%; G9a inh: 3.77µM*; Tau fluor cs: 0.5%

What do the screens show for `COc1cccc2cc(CC(=O)c3ccc(C)cc3C)c(=O)oc12`?
FBPA coupling cs: 0.5; G9a inh: -8.9%; Sfp PPTase inh: -0.1%

How did COc1cccc(-c2nnc3n2N=C(c2cc(OC)ccc2OC)CS3)c1 do in these assays?
Tau FP inhib: -9.0%; Tau ThT inhib: -8.9%; FBPA coupling cs: -3.6; Tau fluor cs: -9.0%; Sfp PPTase inh: -14.8%

Results for CCN1CCN(C(=S)NCc2ccc(C)cc2)CC1 ?
Tau FP inhib: 4.9%; Tau ThT inhib: 1.4%; FBPA coupling cs: -1.8; G9a inh: 17.7%[59 µM]; Tau fluor cs: -0.9%; Sfp PPTase inh: 8.6%

What do the screens show for `COC(=O)\C(C(C)=O)=C(/C=C/C=C/C=C/N(C)C)N(C)C`?
Tau FP inhib: inconclusive; Tau ThT inhib: 15.8µM*; FBPA coupling cs: -10.6; G9a inh: 31.6µM*; Tau fluor cs: -24.2%; Sfp PPTase inh: -18.0%

Results for CCC(Cc1ccccc1)NS(=O)(=O)c1ccc2c(c1)NC(=O)CO2 (centres undefined) ?
G9a inh: 47.4%; Sfp PPTase inh: 4.6%

What do the screens show for `O=C(CN1CCC(N2CCCCC2)CC1)N1CCCc2ccccc21`?
Tau FP inhib: inconclusive; Tau ThT inhib: -1.8%; FBPA coupling cs: 0.4; G9a inh: 3.55µM*; Tau fluor cs: 6.1%; Sfp PPTase inh: inconclusive

How did CNC(=S)N/N=C(\C)c1ccc2c(c1)OCCO2 do in these assays?
Tau FP inhib: -5.5%; Tau ThT inhib: -7.6%; FBPA coupling cs: 0.8; G9a inh: -11.7%[59 µM]; Tau fluor cs: -9.3%; Sfp PPTase inh: 50.1µM*

Results for CCN(CC)S(=O)(=O)c1ccc2c(c1)nc(CN(C)C(=O)c1cccc(Cl)c1)n2C ?
Tau FP inhib: 15.6%; Tau ThT inhib: -2.0%; G9a inh: 30.9%[59 µM]; Tau fluor cs: -0.5%

Results for OC[C@@H]1[C@@H](c2ccccc2)C(c2ccc(F)cc2)=NN1c1ccccc1 ?
Tau FP inhib: inconclusive; Tau ThT inhib: inconclusive; FBPA coupling cs: -1.8; G9a inh: 157.1%; Tau fluor cs: 10µM*[quencher]; Sfp PPTase inh: 11.2%

What do the screens show for `CCc1c(C)sc2c1CCN(C(=O)Nc1ccccc1C(F)(F)F)C2c1ccccc1` (centres undefined)?
Tau FP inhib: -1.2%; Tau ThT inhib: -9.9%; G9a inh: 10.0%[59 µM]; Tau fluor cs: -4.6%

What do the screens show for `COC(=O)c1cc2oc(C)cc2n1Cc1ccccc1Cl`?
Tau FP inhib: -14.7%; Tau ThT inhib: inconclusive; G9a inh: inconclusive; Tau fluor cs: -19.8%

What do the screens show for `O=[N+]([O-])c1ccc(NC(=S)N2CCN(c3ccc(F)cc3)CC2)cc1`?
Tau FP inhib: -0.5%; Tau ThT inhib: inconclusive; FBPA coupling cs: 1.2; G9a inh: 13.0%[0.501 µM]; Tau fluor cs: inconclusive; Sfp PPTase inh: -7.4%

How did CCc1nn(CC(=O)NC2CC2)c(=O)c2cc3c(OC)cccc3n12 do in these assays?
Tau FP inhib: -3.6%; Tau ThT inhib: -6.3%; G9a inh: 2.5%[59 µM]; Tau fluor cs: -4.2%

What do the screens show for `COCc1nnc(NC(=O)COc2ccc3c(c2)OCO3)s1`?
FBPA coupling cs: -0.5; G9a inh: 22.4µM*; Sfp PPTase inh: 56.2µM*

What do the screens show for `C[C@H](NC(=O)C1CC(=O)N(c2ccc3c(c2)OCCO3)C1)C(=O)NCc1ccco1` (some centres undefined)?
FBPA coupling cs: -0.1; G9a inh: 17.8%; Sfp PPTase inh: 2.0%

Results for Brc1c(CSc2nncn2-c2ccccc2)nc2ncccn12 ?
Tau FP inhib: 10.2%; Tau ThT inhib: 12.0%; FBPA coupling cs: 4.2; G9a inh: 56.2µM*; Tau fluor cs: 9.2%; Sfp PPTase inh: 15.3%

What do the screens show for `CC(=O)/C(=N/Nc1ccccc1Cl)Sc1nnc(C(O)c2ccccc2)n1-c1ccccc1` (centres undefined)?
Tau FP inhib: -0.1%; Tau ThT inhib: -14.7%; FBPA coupling cs: 0.0; G9a inh: 10µM*; Tau fluor cs: 1.4%; Sfp PPTase inh: -11.5%

What do the screens show for `CC(C)C(=O)Nc1sc2c(c1-c1nc3ccccc3[nH]1)CCCC2`?
Tau FP inhib: 9.8%; Tau ThT inhib: inconclusive; FBPA coupling cs: 3.2; G9a inh: 14.1µM*; Tau fluor cs: inconclusive; Sfp PPTase inh: -4.0%
